Test [1] in a line: AP1 Signaling Pathway (AID 357; active = well fitted curve in either direction with a large enough effect, not every such curve was filed as active;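 note: ME-180 reporter cells stimulated with EGF at its EC50 level; % is set by controls: 0 for no effect and ±100 for the full control effect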). Conditions: ME-180 AP-1-bla reporter, EGF-induced, beta-lactamase ratio, 5 h; at 7.69 µM (top of the series) unless noted. The method in brief: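 Beta-lactamase reporter under AP-1 response element, ME-180 background. Stimulus: EC50 EGF. Compound exposure 5 h, 37 °C. Detection: CCF4, 2.5 h RT, 460/530 nm. Values: AC50 from titration.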
For test [2], the target named is Cytochrome P450 1A2 (Homo sapiens) (UniProt P05177). Put plainly: p450-cyp1a2 (AID 410; calls by dose curve; note: potency is the fitted concentration of half-maximal effect;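 for activity change, negative = inhibition: -100% = full effect of reference inhibitor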). The method in brief: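 20nM CYP1A2 with 100uM Luciferin-ME (at Km) in 100mM KPO4; compound preincubated 10 min, NADPH regeneration added, 60 min at room temperature. Luciferin quantified by luminescence after detection reagent; normalized to 57 uM furafylline.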
Sequence of Cytochrome P450 1A2 (Homo sapiens) (P05177 whole entry, looked up): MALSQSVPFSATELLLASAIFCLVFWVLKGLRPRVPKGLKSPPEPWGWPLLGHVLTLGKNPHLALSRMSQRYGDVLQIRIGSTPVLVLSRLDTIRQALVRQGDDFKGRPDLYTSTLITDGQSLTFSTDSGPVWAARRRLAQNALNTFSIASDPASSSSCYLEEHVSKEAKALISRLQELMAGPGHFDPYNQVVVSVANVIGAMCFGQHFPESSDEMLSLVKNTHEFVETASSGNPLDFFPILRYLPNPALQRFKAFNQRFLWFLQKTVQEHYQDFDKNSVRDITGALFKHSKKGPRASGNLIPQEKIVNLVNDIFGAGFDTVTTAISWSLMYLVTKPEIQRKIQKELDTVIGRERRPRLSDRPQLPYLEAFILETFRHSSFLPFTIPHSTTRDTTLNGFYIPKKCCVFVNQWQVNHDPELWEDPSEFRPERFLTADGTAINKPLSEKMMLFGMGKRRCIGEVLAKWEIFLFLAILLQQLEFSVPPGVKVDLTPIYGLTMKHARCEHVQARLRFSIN
A short description of test [3]: NFAT Signaling Pathway (AID 444; active = well fitted curve in either direction with a large enough effect, not every such curve was filed as active;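 note: carbachol stimulus at about its EC50 of 1 µM final; % is set by controls: 0 for no effect and ±100 for the full control effect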). Conditions: Jurkat NFAT-bla M1, carbachol, beta-lactamase ratio, 5 h; at 7.69 µM (top of the series) unless noted. The method, boiled down: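 Jurkat cells with NFAT-driven β-lactamase reporter and co-expressed M1 receptor, stimulated with carbachol (final 1 uM, ~EC50), compound titration, 5 h at 37 °C. CCF4 loaded 1 h at RT; 460/530 nm ratio gave %activity and AC50.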

Test [4] can be described thus: Stat Signaling Pathway (AID 446; active = well fitted curve in either direction with a large enough effect, not every such curve was filed as active;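 note: ME-180 cervical cancer cells given 40 pM IL-6 alongside compound; SIE-controlled beta-lactamase reporter measured as 460/530 nm FRET emission ratio; % is set by controls: 0 for no effect and ±100 for the full control effect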). The settings on record: ME-180 (cervical carcinoma) SIE beta-lactamase reporter, IL-6 stimulated, 5 h; at 7.69 µM (top of the series) unless noted. The method, boiled down:
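IL-6/STAT signaling read in ME-180 cells via an SIE beta-lactamase reporter. Stimulus was 40 pM IL-6 (its AC50) for 5 hrs, so both activation and inhibition register.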

The target in test [5] is Glucocorticoid receptor (Homo sapiens) (UniProt P04150). Put plainly: GR-GFP Redistribution (AID 450;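 active = compounds whose dose series gives a full or clear partial fitted curve of increased nuclear translocation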; note: potency is the fitted concentration of half-maximal effect). The settings on record: U2OS GR-GFP nuclear translocation, laser cytometry, 2 h.
Sequence of Glucocorticoid receptor (Homo sapiens) (P04150 whole entry, looked up, the tested form may be a part): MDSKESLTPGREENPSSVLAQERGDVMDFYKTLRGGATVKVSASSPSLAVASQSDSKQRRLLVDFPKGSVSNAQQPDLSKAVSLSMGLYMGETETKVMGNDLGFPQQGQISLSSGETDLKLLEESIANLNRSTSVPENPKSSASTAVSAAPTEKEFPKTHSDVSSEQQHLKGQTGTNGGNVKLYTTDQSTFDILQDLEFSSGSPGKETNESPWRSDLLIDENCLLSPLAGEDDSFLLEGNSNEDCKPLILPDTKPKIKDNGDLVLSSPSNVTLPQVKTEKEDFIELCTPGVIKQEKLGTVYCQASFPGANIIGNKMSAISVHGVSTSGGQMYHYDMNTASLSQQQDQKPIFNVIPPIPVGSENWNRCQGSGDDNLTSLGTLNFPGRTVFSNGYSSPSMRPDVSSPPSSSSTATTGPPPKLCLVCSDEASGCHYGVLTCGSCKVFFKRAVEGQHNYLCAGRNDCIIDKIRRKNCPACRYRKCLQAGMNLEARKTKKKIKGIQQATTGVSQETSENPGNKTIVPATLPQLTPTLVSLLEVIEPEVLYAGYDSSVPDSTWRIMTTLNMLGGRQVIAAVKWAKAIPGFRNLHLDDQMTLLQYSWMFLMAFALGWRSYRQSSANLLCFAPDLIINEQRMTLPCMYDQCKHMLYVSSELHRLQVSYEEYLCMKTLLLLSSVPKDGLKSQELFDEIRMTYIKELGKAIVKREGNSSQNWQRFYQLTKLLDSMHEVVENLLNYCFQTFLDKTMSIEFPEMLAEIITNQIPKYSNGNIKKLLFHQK
The target of test [6] is Mitogen-activated protein kinase 10 (Mus musculus) (UniProt Q61831). Put plainly: JNK3 AlphaScreen Assay (AID 530; active = well fitted curve in either direction with a large enough effect, not every such curve was filed as active;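 note: kinase came from lysate of stimulated human HepG2 cells; signal reports phosphorylation of biotinylated GST-cJun 1-79 at Ser73 with 10 µM ATP; % is set by controls: 0 for no effect and ±100 for the full control effect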). The method, boiled down:
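Pre-activated (IL-1β/TNFα) JNK3 in HepG2 lysates phosphorylates biotin-GST-cJun(1-79), 10 uM ATP; anti-phospho-cJun(Ser73) AlphaScreen read at room temperature, pH 7.6 Tris buffer. Compounds pre-incubated 15 min as titrations.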

For test [7], the target named is 3',5'-cyclic-AMP phosphodiesterase 4B (Homo sapiens) (UniProt Q07343). Put plainly: qHTS Assay for Inhibitors of PDE-IV (AID 607; active = well fitted activation curve with a large enough effect in the main read-out, with a control signal flat, not every such curve was filed as active; note: % of control where 0% means no effect). The method, boiled down:
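Live HEK293 cells with a modified cyclic nucleotide-gated (CNG) channel report intracellular cAMP via membrane-potential dye fluorescence (ex 535/em 590 nm). Endogenous PDE-IV was targeted. Compounds were tested at up to 22.9 uM final; RO 20-1724 100 uM served as control.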
(Quantitative high-throughput screening tests each substance at several concentrations.)

The target in test [8] is Guanine nucleotide-binding protein G(i) subunit alpha-1 (Homo sapiens) (UniProt P63096). Put plainly: qHTS Assay for Inhibitors of RGS12 GoLoco Motif Activity (Green Fluorophore) (AID 879).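 Note: 0% = labeled peptide with Gαi1 and full inhibition = labeled peptide alone without protein; negative values mean loss of peptide binding seen as reduced polarization.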 The method, boiled down:
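Fluorescence polarization assay: 50 nM Gαi1 with 10 nM FITC-labeled RGS12 GoLoco peptide in 10 mM Tris pH 7.5, 150 mM NaCl, 0.1 mM GDP, 0.05% NP40, 10 min at room temperature with compound.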

The target in test [9] is Muscarinic acetylcholine receptor M1 (Rattus norvegicus) (UniProt P08482). Put plainly: qHTS Assay for Antagonists of Acetylcholine Muscarinic M1 Receptor: Measurement of IP-One Response (AID 944). Note: nearly all actives have a fitted effect of over 75% in size. The method, boiled down: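 CHO cells stably expressing rat M1, pretreated 10 min with compound, then stimulated 30 min with carbachol at EC80 (200 nM) in LiCl-containing buffer pH 7.4; IP1 accumulation read by HTRF competition (665/620 nm).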
Sequence of Muscarinic acetylcholine receptor M1 (Rattus norvegicus) (P08482 whole entry, looked up): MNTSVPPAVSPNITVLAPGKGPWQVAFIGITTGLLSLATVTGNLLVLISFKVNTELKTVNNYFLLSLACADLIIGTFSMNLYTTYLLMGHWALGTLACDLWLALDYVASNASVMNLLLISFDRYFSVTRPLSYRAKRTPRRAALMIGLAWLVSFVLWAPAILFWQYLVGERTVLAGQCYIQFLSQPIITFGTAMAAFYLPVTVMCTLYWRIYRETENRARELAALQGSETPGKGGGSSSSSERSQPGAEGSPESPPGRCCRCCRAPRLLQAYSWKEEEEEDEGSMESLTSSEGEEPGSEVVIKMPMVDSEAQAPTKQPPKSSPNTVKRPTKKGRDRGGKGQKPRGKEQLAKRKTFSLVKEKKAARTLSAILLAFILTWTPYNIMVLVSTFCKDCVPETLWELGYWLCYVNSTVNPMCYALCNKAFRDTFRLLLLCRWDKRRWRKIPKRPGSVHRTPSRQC

For test [10], the target named is Pyruvate kinase (Leishmania mexicana) (UniProt Q27686). Put plainly: qHTS Validation Assay for Inhibitors of Leishmania Mexicana Pyruvate Kinase (AID 945).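 Note: 0% = DMSO only neutral control wells.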 The method in brief: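 Purified LmPYK (E451W mutant, 0.2 nM) was incubated 1 h at room temperature with 0.5 mM PEP and 0.1 mM ADP in 50 mM imidazole pH 7.2, 50 mM KCl, 7 mM MgCl2; ATP formed was read by PKLight luminescence, normalized to DMSO wells.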
Sequence of Pyruvate kinase (Leishmania mexicana) (Q27686 2-499 E452W): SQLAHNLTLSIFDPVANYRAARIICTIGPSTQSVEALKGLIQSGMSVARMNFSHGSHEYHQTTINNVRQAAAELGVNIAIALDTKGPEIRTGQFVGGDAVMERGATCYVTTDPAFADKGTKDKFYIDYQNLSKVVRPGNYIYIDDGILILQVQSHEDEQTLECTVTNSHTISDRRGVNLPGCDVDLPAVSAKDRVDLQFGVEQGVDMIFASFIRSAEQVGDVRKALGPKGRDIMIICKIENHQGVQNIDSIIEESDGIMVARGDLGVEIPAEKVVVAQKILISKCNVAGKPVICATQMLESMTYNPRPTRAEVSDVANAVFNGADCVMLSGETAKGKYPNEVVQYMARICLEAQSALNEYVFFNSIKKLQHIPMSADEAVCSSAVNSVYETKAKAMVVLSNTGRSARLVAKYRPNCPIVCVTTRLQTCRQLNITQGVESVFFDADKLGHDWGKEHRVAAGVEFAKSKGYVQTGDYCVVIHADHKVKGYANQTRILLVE

Test [11] concerns the target Pyruvate kinase PKM (Homo sapiens) (UniProt P14618). Put plainly: qHTS Assay for Activators of Human Muscle Pyruvate Kinase (AID 954; active = well fitted curve in the direction sought with a large enough effect, not every such curve was filed as active;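 note: 0% = uninhibited enzyme and -100% = no enzyme or full thiadiazolimine inhibition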). The method, boiled down: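 Enzyme was run at intermediate activity so both inhibitors and activators could be detected. ATP formed from ADP and PEP by 0.1 nM human PKM2 during a 1 h room-temperature incubation was quantified by coupled luciferase luminescence.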

Test [12] deals with Alpha-galactosidase A (Homo sapiens) (UniProt P06280). Put plainly: Counterscreen for Glucocerebrosidase Inhibitors: qHTS Assay for Human alpha-Galactosidase at pH 4.5 (AID 992). Note: 0% is about no effect. The method, boiled down: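 Read-out is 4-methylumbelliferone fluorescence (365 nm excitation, 440 nm emission) after a pH 10 NaOH/glycine stop. Reactions held 2 nM enzyme and 80 uM substrate at pH 4.5 for 20 min at room temperature.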
Sequence of Alpha-galactosidase A (Homo sapiens) (P06280 whole entry, looked up): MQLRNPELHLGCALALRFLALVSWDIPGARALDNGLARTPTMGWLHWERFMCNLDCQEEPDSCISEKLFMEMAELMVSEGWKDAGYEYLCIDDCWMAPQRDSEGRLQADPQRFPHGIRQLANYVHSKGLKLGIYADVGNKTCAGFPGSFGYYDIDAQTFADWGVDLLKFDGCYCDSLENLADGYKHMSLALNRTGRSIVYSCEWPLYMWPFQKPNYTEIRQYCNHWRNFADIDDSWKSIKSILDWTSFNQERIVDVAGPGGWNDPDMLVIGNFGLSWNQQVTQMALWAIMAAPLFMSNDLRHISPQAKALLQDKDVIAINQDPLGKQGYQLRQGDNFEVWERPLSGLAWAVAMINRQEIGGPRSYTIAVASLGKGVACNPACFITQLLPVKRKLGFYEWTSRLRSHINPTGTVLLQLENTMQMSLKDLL

In test [13] the target is alpha-glucosidase (Oryza sativa, rice) (UniProt Q653V4). Put plainly: Counterscreen for Glucocerebrosidase Inhibitors: qHTS Assay for Rice alpha-Glucosidase at pH 5.0 (AID 997).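 Note: 0% = full activity with enzyme and -100% = basal without enzyme.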 The method in brief: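 Rice alpha-glucosidase (4 nM final) with 400 uM 4-methylumbelliferyl-alpha-D-glucopyranoside in citrate buffer pH 5.0, 20 min at room temperature, stopped at pH 10; fluorescence 365/440 nm, compounds 0.7 nM–77 uM, AC50 from Hill fits.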
(A counterscreen serves to expose hits that act by an unwanted route or on another target.)

Test [14] concerns the target Alpha-galactosidase (Coffea arabica) (UniProt Q42656). Put plainly: Counterscreen for Glucocerebrosidase Inhibitors: qHTS Assay for Coffee Bean alpha-Galactosidase at pH 5.9 (AID 998).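 Note: plate controls were uninhibited enzyme for no effect and no-enzyme basal signal for full effect.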 The method in brief: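 Green coffee bean enzyme (2 nM) with 4-methylumbelliferyl alpha-D-galactopyranoside (80 uM) in 50 mM citric acid, 0.005% Tween-20, pH 5.9, 20 min at room temperature; compounds 0.7 nM–77 uM. Stopped at pH 10, fluorescence Ex365/Em440; Hill-fit AC50.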

Test [15] addresses Cytochrome P450 2D6 (Homo sapiens) (UniProt P10635). Put plainly: qHTS Assay for Inhibitors and Substrates of Cytochrome P450 2D6 (AID 891).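 Note: luciferin methyl ether substrate demethylated by CYP2D6 with NADPH regeneration; % is set by controls: 0 for no effect and ±100 for the full control effect; nearly all actives have a fitted effect of over 60% in size.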 The method, boiled down:
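Human CYP2D6 (5 nM) with 30 uM Luciferin-ME EGE (at Km) in 100 mM KPO4, compound preincubated 10 min, then NADPH regeneration system for 60 min at room temperature. Luciferin read by luminescence; normalized to 1.43 uM quinidine.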

Test [16] concerns the target Cytochrome P450 2C19 (Homo sapiens) (UniProt P33261). Put plainly: qHTS Assay for Inhibitors and Substrates of Cytochrome P450 2C19 (AID 899). Note: nearly all actives have a fitted effect of over 60% in size. Note: potency is the fitted concentration of half-maximal effect. The method, boiled down: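 Signal comes from luciferase acting on luciferin released by CYP2C19-mediated hydroxylation of Luciferin-H EGE, 10uM (KM). Assay mix: 5nM enzyme, 50mM KPO4; 60 min at 37C with NADPH regeneration. Data normalized against 57uM ketoconazole.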

Test [17] is described as follows: qHTS Assay for Identification of Small Molecule Agonists for Thrombopoietin (TPO) Signaling Pathway (AID 917). Note: % is set by controls: 0 for no effect and ±100 for the full control effect. The method in brief:
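Murine Ba/F3 cells expressing human TPO receptor and GPIIb-promoter luciferase, IL-3-starved overnight, given compound plus TPO at 26 pM (EC50). After 24 h at 37 C, 5% CO2, luminescence read.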

The target of test [18] is Glucocorticoid receptor (Homo sapiens) (UniProt P04150). Put plainly: GR-EFC Redistribution (AID 451; calls by dose curve; note: potency is the fitted concentration of half-maximal effect). The settings on record: CHO-K1 GR-EFC translocation, beta-gal luminescence, 2 h. The method, boiled down:
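CHO-K1 cells expressing nuclear EA and GR-ED fragments of b-gal; compounds titrated up to 46 uM final, 2 h at 37 C. GR nuclear translocation read as complemented b-gal luminescence after 1 h RT detection.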

Test [19] deals with Muscarinic acetylcholine receptor M1 (Rattus norvegicus) (UniProt P08482). Put plainly: qHTS Assay for Antagonists of Acetylcholine Muscarinic M1 Receptor: Kinetic Measurement of Intracellular Calcium Response (AID 943). Note: nearly all actives have a fitted effect of over 75% in size. The method in brief: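 CHO cells expressing rat M1 receptor, Fluo-4 loaded, preincubated 10 min with compound, then stimulated with EC80 carbachol (100 nM final). Kinetic calcium fluorescence over 4 min; response taken as peak over basal signal.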

Where “and” joins values, the source holds several entries; their conditions need not be identical. Equal entries are not always repeated. A number with no mark means an inactive call. Results filed as inconclusive are left out. Calls of active or inactive are those of the source. Unless noted, calls come from the whole dose curve; as a rule, active = well fitted curve in the direction sought with a large enough effect; inconclusive = small, poorly fitted or top-dose-only effect, or another doubt; inactive = no such curve, though single readings can be large; an effect the other way counts as inactive or inconclusive.

Sequence of 3',5'-cyclic-AMP phosphodiesterase 4B (Homo sapiens) (Q07343 whole entry, looked up): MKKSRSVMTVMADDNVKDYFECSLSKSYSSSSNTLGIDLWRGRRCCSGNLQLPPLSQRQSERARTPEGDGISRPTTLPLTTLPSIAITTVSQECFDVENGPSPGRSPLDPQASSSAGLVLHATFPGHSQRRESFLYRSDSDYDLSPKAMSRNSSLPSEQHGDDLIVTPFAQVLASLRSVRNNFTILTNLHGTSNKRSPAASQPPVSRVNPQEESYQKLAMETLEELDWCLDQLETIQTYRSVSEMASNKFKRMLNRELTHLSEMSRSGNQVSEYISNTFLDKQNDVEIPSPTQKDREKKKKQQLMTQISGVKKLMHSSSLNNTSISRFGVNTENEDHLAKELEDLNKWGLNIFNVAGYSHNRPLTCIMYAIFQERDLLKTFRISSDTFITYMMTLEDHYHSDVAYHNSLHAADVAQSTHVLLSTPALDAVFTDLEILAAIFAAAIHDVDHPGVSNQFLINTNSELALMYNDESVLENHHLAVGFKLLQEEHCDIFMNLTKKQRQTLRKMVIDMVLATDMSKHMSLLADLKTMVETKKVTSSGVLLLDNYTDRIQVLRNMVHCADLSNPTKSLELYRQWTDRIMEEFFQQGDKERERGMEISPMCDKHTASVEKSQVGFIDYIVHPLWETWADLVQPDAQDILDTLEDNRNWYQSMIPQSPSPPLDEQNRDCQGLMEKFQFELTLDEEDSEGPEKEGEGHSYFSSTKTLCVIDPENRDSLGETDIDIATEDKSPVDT
Sequence of Guanine nucleotide-binding protein G(i) subunit alpha-1 (Homo sapiens) (P63096 whole entry, looked up): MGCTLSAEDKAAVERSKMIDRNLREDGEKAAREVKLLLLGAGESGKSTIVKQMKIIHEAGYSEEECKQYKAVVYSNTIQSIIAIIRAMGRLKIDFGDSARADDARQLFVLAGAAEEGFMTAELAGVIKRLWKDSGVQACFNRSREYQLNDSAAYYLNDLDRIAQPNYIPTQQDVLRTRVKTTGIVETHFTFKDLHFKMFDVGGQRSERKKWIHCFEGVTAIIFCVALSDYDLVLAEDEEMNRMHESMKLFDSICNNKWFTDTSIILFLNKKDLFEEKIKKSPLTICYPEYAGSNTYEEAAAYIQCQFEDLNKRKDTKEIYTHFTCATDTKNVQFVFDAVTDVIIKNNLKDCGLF
Sequence of Pyruvate kinase PKM (Homo sapiens) (P14618 whole entry, looked up): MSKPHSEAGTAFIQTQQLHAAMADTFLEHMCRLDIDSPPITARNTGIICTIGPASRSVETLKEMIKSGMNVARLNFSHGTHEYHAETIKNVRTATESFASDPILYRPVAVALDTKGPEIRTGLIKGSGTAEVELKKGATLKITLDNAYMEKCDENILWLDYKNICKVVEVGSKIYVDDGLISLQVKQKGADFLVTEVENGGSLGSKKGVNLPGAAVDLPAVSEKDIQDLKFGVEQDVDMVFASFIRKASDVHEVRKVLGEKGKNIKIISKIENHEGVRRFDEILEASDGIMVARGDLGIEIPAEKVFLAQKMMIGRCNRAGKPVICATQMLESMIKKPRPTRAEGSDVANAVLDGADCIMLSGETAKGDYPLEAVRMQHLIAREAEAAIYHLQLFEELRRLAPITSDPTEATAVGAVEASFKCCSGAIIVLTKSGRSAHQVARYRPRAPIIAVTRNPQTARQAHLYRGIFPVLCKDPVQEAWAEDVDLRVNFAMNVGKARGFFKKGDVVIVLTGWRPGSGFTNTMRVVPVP
Sequence of Alpha-galactosidase (Coffea arabica) (Q42656 whole entry, looked up): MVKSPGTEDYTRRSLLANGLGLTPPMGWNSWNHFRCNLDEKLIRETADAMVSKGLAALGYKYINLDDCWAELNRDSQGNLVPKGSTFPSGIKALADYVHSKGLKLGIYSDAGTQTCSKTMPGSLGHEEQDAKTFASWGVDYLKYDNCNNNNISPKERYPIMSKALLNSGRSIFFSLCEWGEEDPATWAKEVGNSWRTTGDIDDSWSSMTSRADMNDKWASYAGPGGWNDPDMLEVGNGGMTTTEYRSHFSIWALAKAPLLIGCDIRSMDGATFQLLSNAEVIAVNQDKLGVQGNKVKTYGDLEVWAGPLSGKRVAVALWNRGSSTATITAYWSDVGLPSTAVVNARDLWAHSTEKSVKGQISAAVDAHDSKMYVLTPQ

Turning to `CC(=O)[C@@H]1CC[C@H]2[C@H]3CC[C@H]4C[C@@H](O)CC[C@]4(C)[C@@H]3CC[C@]12C`, the activity change, negative = inhibition in [1] is 11.2% [at 38 µM]; in [3] it was -10.3% [at 38 µM]. The Potency was 10 µM (active) in test [2] and more than 46 µM in test [5]. Further, the activity, negative = inhibition in [4] was -25.9% [at 38 µM]. In addition, the Potency entry in test [6] and in test [9] was “inactive” each time. Besides, the outcome in test [7], in test [8], in [10], in [11], in test [12] and in test [13] was inactive. In test [14], the outcome was inactive.
Take `N[C@H](Cn1cc(I)c(=O)[nH]c1=O)C(=O)O`: the values for the activity change, negative = inhibition in [1] and in test [3] were 10.7% [at 38 µM] and -6.62% [at 38 µM], respectively. Moreover, the Potency result in [2], in test [6], in [15] and in test [16] was “inactive” in each case. Further, the activity, negative = inhibition in test [4] was -6.5% [at 38 µM]. Besides, the Potency in [5] is more than 46 µM. In addition, the outcome in test [7] was inactive.
With `NC(N)=NCCN=C(N)N`, the activity change, negative = inhibition in [1] was 1.56%; in test [3] it was -0.323%; in test [6] it was 1.78% [at 11.4 µM]. For the same molecule, the Potency result in test [2] is “inactive”. In addition, the Potency in test [5] was more than 46 µM. Besides, the molecule was classed as inactive in test [7].
As to `C[C@@H]1Cc2cc3c(cc2C(c2ccc(N)cc2)=NN1)OCO3`, the activity change, negative = inhibition in test [1] was -10.9% [at 38 µM]; in test [3], -10.6% [at 38 µM]. Moreover, the values for the Potency in [2], in test [5] and in [16] were 5.01 µM (active), more than 46 µM and 2 µM (active), respectively. Further, in test [4], the activity, negative = inhibition is 13.7% [at 38 µM]. In addition, the molecule was classed as inactive in [7], in test [8], in [17], in [10], in test [11] and in [12]. For the same molecule, the molecule was classed as inactive in [13] and in [14]. In addition, in test [9], the Potency entry was “inactive”.
With `CCN=C=NCCCN(C)C`, the activity change, negative = inhibition in [1] was 5.33%; in test [3], 4.76%; in test [6], -0.714% [at 11.4 µM]. Besides, the activity, negative = inhibition in test [4] was 2.84%. The Potency in test [5] is more than 46 µM; in test [18] it was more than 9.22 µM. Further, the molecule was called inactive in [7]. For the same molecule, in test [15], the Potency entry was “inactive”.
Consider `CC(=O)c1c(O)c(C)c(O)c(Cc2c(O)c3c(c(C(=O)/C=C\c4ccccc4)c2O)OC(C)(C)C=C3)c1O`, for which the activity change, negative = inhibition in test [1] is -26.6% [at 38 µM]. Also, the Potency in test [2] was 12.6 µM (active) and 31.6 µM (active); in [5], more than 46 µM; in [16], 2 µM (active). Further, the activity, negative = inhibition in [4] is -35.6% [at 38 µM]. The Potency result in test [6], in test [15], in test [19] and in test [9] was “inactive” each time. The call in test [7], in test [8], in [10], in test [11], in test [12] and in test [13] was inactive. For the same molecule, in test [14], the molecule was classed as inactive.

These data come from PubChem BioAssay (NCATS).
